{"source": "PubChem BioAssay AID743279", "about": "(National Center for Advancing Translational Sciences (NCATS), 2014)", "note": "Among all 360,000 compounds or so, about 17,000 (4.7%) were called active. Roughly 5% stayed inconclusive and do not appear here. Many of the other results were omitted from the sample, so actives are more common in it than they were. Unmarked numbers belong to inactive results. Cut-off read from the data, not from the text of the source: active = activity change below about -50%; inconclusive = mostly about -30% to -49%; inactive = weaker than that. % is set by controls: 0 for no effect and ±100 for the full control effect.", "data": [{"test": "qHTS for Inhibitors of Inflammasome Signaling: IL-1-beta AlphaLISA Primary Screen", "conditions": "THP-1 LPS/ATP IL-1B secretion, 16 h; at 57.5 µM, active compounds read low", "how_it_was_run": "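Secreted IL-1B measured by AlphaLISA bead assay after 16 h compound exposure of THP-1 cells; compounds (final up to 57.5 uM) added 1 h before LPS (250 ng/mL) and ATP (1.25 mM) stimulation; lower signal means less secretion.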", "values": [{"compound": "COc1cc(C(O)c2nc(-c3cccc(C(=O)O)c3)cs2)ccc1F", "note": "(stereo unspecified)", "activity change": "1.15%"}, {"compound": "NC(=S)NN=C1CCCC(C(F)(F)F)C1", "note": "(stereo unspecified)", "activity change": "4.88%"}, {"compound": "CC(=NNC(N)=O)C1CC2CCC1CC2", "note": "(stereo unspecified)", "activity change": "-5.84%"}, {"compound": "C[C@H](CO)N1C[C@H](C)[C@@H](CN(C)C(=O)c2cccc(F)c2)Oc2cc(-c3cncnc3)ccc2S1(=O)=O", "activity change": "3.54%"}, {"compound": "COc1ccc(-c2cc(C(=O)N/N=C/c3cccnc3)c3ccccc3n2)c(OC)c1", "activity change": "-5.72%"}, {"compound": "CC1(C)CCSC(/C=C/c2ccccc2)=N1", "activity change": "-102% (active)"}, {"compound": "COc1cccc(-n2nc(C(=O)N3CCN(Cc4ccccc4)CC3)c3ccccc3c2=O)c1", "activity change": "-16.4%"}, {"compound": "COc1ccc(OC)c(C(=O)c2ccc(C(=O)N3CCN(Cc4csc(C)n4)CC3)cc2)c1", "activity change": "27.4%"}, {"compound": "COc1cccc(CNc2nc(C(F)(F)F)nc3ccccc23)c1", "activity change": "-81.4% (active)"}, {"compound": "COc1cc(C(=S)N2CCOCC2)cc(OC)c1OC(=O)c1ccc([N+](=O)[O-])cc1[N+](=O)[O-]", "activity change": "-15.3%"}, {"compound": "COc1ccc(C)cc1N(C(=O)Cn1nnc(-c2ccc(C)o2)n1)C(C(=O)NC1CCCC1)c1ccncc1", "note": "(stereo unspecified)", "activity change": "7.77%"}, {"compound": "Cc1ccc(-c2ccnc3nc(Sc4ncc(C(F)(F)F)cc4Cl)nn23)cc1", "activity change": "-65.2% (active)"}, {"compound": "COc1ccc(S(=O)(=O)NC(=O)C2(C)CCN2C(=O)c2ccccc2CCc2ccccc2)cc1", "note": "(stereo unspecified)", "activity change": "22.1%"}, {"compound": "Cc1ccc(SC(CC(=O)c2ccc(C(C)(C)C)cc2)C(=O)O)cc1", "note": "(stereo unspecified)", "activity change": "-93.8% (active)"}, {"compound": "Clc1ccc(-c2cc(-c3ccccn3)on2)c(Cl)c1", "activity change": "0%"}, {"compound": "O=C1CS(=O)CN1c1ccc(Oc2ccccc2)cc1", "note": "(stereo unspecified)", "activity change": "15%"}, {"compound": "CC1(C)NC(=O)N(CC(=O)Nc2ccc(-c3ccccc3)cc2)C1=O", "activity change": "4.98%"}, {"compound": "O=C(N/N=C/c1cc([N+](=O)[O-])ccc1O)/C(=C\\c1cccs1)NC(=O)c1ccccc1", "activity change": "245%"}, {"compound": "CC1CCN(C(=O)COC(=O)c2cc(S(=O)(=O)N3CCOCC3)ccc2Cl)CC1", "activity change": "11%"}, {"compound": "COC(=O)c1ccccc1NC(=O)Cc1ccccc1OC", "activity change": "7.67%"}, {"compound": "Cc1ccnc(-n2sc3ccccc3c2=O)n1", "activity change": "-95.9% (active)"}, {"compound": "CCCCCNC(=O)C1C(=O)Nc2ccccc2C(=O)N1C(C)(C)C", "note": "(stereo unspecified)", "activity change": "6.47%"}, {"compound": "CCc1c(C)nc2c(OC)cccc2c1Cl", "activity change": "-3.94%"}, {"compound": "O=C(/C=C/[C@H]1O[C@@H](n2ccc(=O)[nH]c2=O)[C@H](O)[C@@H]1O)NCc1ccccn1", "activity change": "21.7%"}, {"compound": "CN(C)CCCn1c(N)c(C#N)c2nc(C#N)c(C#N)nc21", "activity change": "-105% (active)"}, {"compound": "O=C(NC(Nc1nc2ccc([N+](=O)[O-])cc2s1)(C(F)(F)F)C(F)(F)F)c1ccccc1", "activity change": "-105% (active)"}, {"compound": "Cc1cc(C)c2cc(CN(Cc3nnnn3Cc3ccc(F)cc3)C3CCCC3)c(=O)[nH]c2c1", "activity change": "7.62%"}, {"compound": "COc1ccc(-c2nc3ccccc3c(=O)n2CCc2ccc(O)cc2)cc1", "activity change": "-13%"}, {"compound": "CC(=O)NCc1ccc(-c2csc(NC(=O)CCCc3nc4ccccc4c(=O)[nH]3)n2)cc1", "activity change": "-3.36%"}, {"compound": "O=C(Nc1ccc(F)c([N+](=O)[O-])c1)C1CC(=O)N(Cc2ccccc2)C1", "note": "(stereo unspecified)", "activity change": "-91% (active)"}, {"compound": "O=C(CSC1=NCCS1)Nc1nc(-c2ccccc2)cs1", "activity change": "-4.52%"}, {"compound": "CC(OC(=O)c1ccc(NC(=O)CC#N)cc1)C(=O)Nc1ccc(S(=O)(=O)N2CCCC2)cc1", "note": "(stereo unspecified)", "activity change": "-25.9%"}, {"compound": "Cc1cccc(C(=O)NC(=S)N(C)C2CCCCC2)c1", "activity change": "-1.28%"}, {"compound": "CCOC(=O)c1c(C)[nH]c2c1-c1ccccc1C(=O)C2=O", "activity change": "-53.9% (active)"}, {"compound": "COc1cc(C(=O)OC(C)C(=O)NCC2CCCCC2)cc(NC(=O)c2ccco2)c1OC", "note": "(stereo unspecified)", "activity change": "-6.5%"}, {"compound": "CC(C)c1ccc(/C=C/C(=O)NCCCN2CCOCC2)cc1", "activity change": "-1.14%"}, {"compound": "CCCCN(C)CCNC(=O)CSCc1ccc(C)cc1", "activity change": "16.4%"}, {"compound": "Cc1cc(C(=O)COc2ccccc2Cl)c(C)n1C1CC1", "activity change": "0%"}, {"compound": "Cc1ccc(S(=O)(=O)CCC(=O)OCC(=O)N(C)Cc2ccccc2)cc1", "activity change": "8.91%"}, {"compound": "O=C(O)CSc1c2c(nc3cc(C(=O)Nc4cccc(C(F)(F)F)c4)ccc13)CCCC2", "activity change": "-26.7%"}, {"compound": "COC(=O)[C@@]1(Cc2ccc(OC)cc2)[C@H]2c3cc(C(=O)N4CCCC4)n(Cc4ccc(OC(F)(F)F)cc4)c3C[C@H]2CN1C(=O)c1ccccc1", "activity change": "0%"}, {"compound": "Nc1cccc(-c2cncc(N3CCN(Cc4ccccn4)CC3)n2)c1", "activity change": "-1.3%"}, {"compound": "CC1=C(C(=O)N(C)C)CC(CC(=O)NCCc2ccccn2)C(=O)N1CCC1=CCCCC1", "note": "(stereo unspecified)", "activity change": "-20.1%"}, {"compound": "COc1cc(NC(=O)c2cc(-c3ccc(F)cc3OC(C)C)n[nH]2)cc(OC)c1OC", "activity change": "-6.74%"}, {"compound": "CC1C=CCC2C(=O)N(c3cccc(C(=O)N4CCCCCC4)c3)C(=O)C12", "note": "(stereo unspecified)", "activity change": "23.7%"}, {"compound": "CCc1cc(-c2nnn(CCC3COCCO3)c2CC)ccc1-c1cn(Cc2ccc3ccccc3c2)nn1", "note": "(stereo unspecified)", "activity change": "52.6%"}, {"compound": "CCOc1ccc(S(=O)(=O)NCC2CCCO2)cc1", "note": "(stereo unspecified)", "activity change": "6.01%"}, {"compound": "CCC(=O)Nc1nc2ccccc2n1Cc1ccccc1C", "activity change": "-56% (active)"}, {"compound": "CC(C)CC(=O)Nc1ccc(Cc2ccncc2)cc1", "activity change": "-7.35%"}, {"compound": "O=C(NCC(=O)N1CCN(c2ccccc2F)CC1)c1cccs1", "activity change": "16.6%"}, {"compound": "COc1ccc(C(C)(O)c2nc(-c3ccc(C)c(C)c3)cs2)cc1", "note": "(stereo unspecified)", "activity change": "22%"}, {"compound": "O=C(/C=C/Sc1ncn[nH]1)c1ccc(Cl)cc1", "activity change": "-118% (active)"}, {"compound": "Cn1cc(CN2CCC(C(O)CCc3ccccc3)CC2)c(-c2ccccc2F)n1", "note": "(stereo unspecified)", "activity change": "-20.8%"}, {"compound": "CCCCCc1c(C)nc(N2CCN(Cc3ccc4c(c3)OCO4)CC2)[nH]c1=O", "activity change": "-0.641%"}, {"compound": "COc1ccc(N=C2C=CC(=O)O2)cc1", "activity change": "4.16%"}, {"compound": "COc1ccc(CC(N)c2csc(NC(=O)NC(c3ccccc3)c3ccccc3)n2)cc1", "note": "(stereo unspecified)", "activity change": "-61.5% (active)"}, {"compound": "CN[C@H]1C[C@H]2c3cc(Oc4ccccc4C)ccc3CCN2C(=O)[C@H]1[C@H](C)O", "activity change": "-11%"}, {"compound": "CC(C)(C)c1nnc2sc(SCC(O)=C(C#N)c3nc4ccccc4[nH]3)nn2c1=O", "activity change": "20.2%"}, {"compound": "COc1ccc(CNC2CCCCC2)cc1", "activity change": "-4.21%"}, {"compound": "CCOC(=O)N(Cc1ccccc1)C1CC1", "activity change": "8.58%"}, {"compound": "COCCCNc1ccn2nc(-c3ccc(CC(C)C)cc3)cc2n1", "activity change": "47%"}, {"compound": "NS(=O)(=O)c1ccc(NC(=O)COC(=O)c2c3c(nc4ccccc24)/C(=C\\c2ccc4c(c2)OCO4)CCC3)cc1", "activity change": "-62.6% (active)"}, {"compound": "CN(Cc1ccccc1F)c1cc2c(c3c1ccn3C)C1CCC2O1", "note": "(stereo unspecified)", "activity change": "38.3%"}, {"compound": "O=C(c1ccc(N2CCCC2=O)cc1)N1CCN(c2ccc(C(F)(F)F)cc2[N+](=O)[O-])CC1", "activity change": "-8.61%"}, {"compound": "CN1CCN(Cc2c(O)ccc3c2oc(=O)c2ccccc23)CC1", "activity change": "-65.7% (active)"}, {"compound": "Cc1cccc2cc(CN(Cc3cccs3)C(c3nnnn3C3CCCC3)C(C)C)c(=O)[nH]c12", "note": "(stereo unspecified)", "activity change": "0%"}, {"compound": "COc1ccc(Cn2c(-c3ccc(Cl)cc3)c[n+]3ccccc23)cc1", "activity change": "-79.9% (active)"}, {"compound": "O=C(C[C@H]1C[C@@H]2c3cc(NC(=O)C4CCC4)ccc3O[C@@H]2[C@H](CO)O1)NC1CCCCC1", "activity change": "13%"}, {"compound": "CC(=O)Nc1ccc(Nc2c3ccccc3nc3ccccc23)cc1", "activity change": "-98.2% (active)"}, {"compound": "OCC1(CCOc2ccccc2)CCN(Cc2cn[nH]c2-c2ccccc2)CC1", "activity change": "-2.13%"}, {"compound": "CCOC(=O)C1=C(c2ccccc2)NC(=O)NC1c1cc(OC)c(OC)cc1OC", "note": "(stereo unspecified)", "activity change": "-5.44%"}, {"compound": "COc1ccc(NC(=O)N2CCCC(C(=O)Nc3ccccc3OC)C2)cc1", "note": "(stereo unspecified)", "activity change": "-1.11%"}, {"compound": "COc1ccccc1NC(=O)CSc1nc2sc3c(c2c(=O)n1-c1ccccc1)CCN(C)C3", "activity change": "-4.77%"}, {"compound": "COC(=O)CCc1sc(Nc2ccc(Br)cc2)nc1-c1ccc(OC)cc1", "activity change": "-13.7%"}, {"compound": "Cc1cccc(-n2cc(CN3CCN(C(=O)c4ncn[nH]4)CC3)c(-c3cccc(F)c3)n2)c1", "activity change": "0.119%"}, {"compound": "COc1cccc(-c2nn(-c3ccccc3)cc2/C=C(\\C#N)C(=O)NCCCn2ccnc2)c1", "activity change": "-84% (active)"}, {"compound": "CC(=O)Nc1cccc(OCC(=O)/C=C2\\N(C)c3ccccc3C2(C)C)c1", "activity change": "-82% (active)"}, {"compound": "CCN(C[C@H]1N[C@@](CC)(C(=O)OC)[C@H]2C(=O)N(Cc3ccccc3)C(=O)[C@@H]12)S(=O)(=O)c1ccccc1", "activity change": "-2.92%"}, {"compound": "Nc1nnnn1/N=C/c1cc([N+](=O)[O-])ccc1O", "activity change": "0%"}, {"compound": "CCOC(=O)[C@]12CCC=C1N(Cc1ccco1)C(=O)[C@H](CC(=O)N1CCSCC1)C2", "activity change": "-5.81%"}, {"compound": "CC(=O)NC(c1cccc(F)c1)c1nc(-c2cccc(F)c2)cs1", "note": "(stereo unspecified)", "activity change": "-16.3%"}, {"compound": "COc1ccc(C2CC(=O)n3c(nc4ccccc43)S2)cc1OC", "note": "(stereo unspecified)", "activity change": "-17%"}, {"compound": "CCN1C(=O)[C@@H]2[C@@H]3CN(S(=O)(=O)c4ccccc4C)[C@@H](c4ccc(Cl)cc4)[C@@H]3C(=O)C[C@@H]2C1=O", "activity change": "-15.9%"}, {"compound": "CC1Cc2nc(SCC(=O)Nc3ccccc3F)n(C)c(=O)c2S1", "note": "(stereo unspecified)", "activity change": "11.4%"}, {"compound": "O=C1c2ccncc2C(=O)N1C1CCCCC1", "activity change": "-1.14%"}, {"compound": "COc1cccc(OCc2cc(C(=O)N3CCN(C(=O)c4ccco4)CC3)no2)c1", "activity change": "6.56%"}, {"compound": "C[C@H](CO)N1C[C@H](C)[C@@H](CN(C)C(=O)c2cnccn2)Oc2ncc(Br)cc2C1=O", "activity change": "33.8%"}, {"compound": "O=C1C[C@@H]2c3c(cccc3CN1Cc1ccccc1)C[C@@H](O)[C@H]2O", "activity change": "16.3%"}, {"compound": "O=C1NC(c2ccccc2)Cc2ccncc21", "note": "(stereo unspecified)", "activity change": "-2.81%"}, {"compound": "CC[C@H]1CN2CCc3cc(OC)c(OC)cc3[C@@H]2C[C@@H]1C[C@H]1NCCc2cc(OC)c(OC)cc21", "activity change": "-106% (active)"}, {"compound": "Cc1ccc(F)c(S(=O)(=O)NC(=O)C2(C)CCN2C(=O)c2ccco2)c1", "note": "(stereo unspecified)", "activity change": "24%"}]}]}
